# A selection: hits, their analogues and other compounds. The true share with any hit is near 5.4%.
# SMARCA2 act = SMARCA2 (BRM) function activators, primary screen, cell-based, luminescence, high throughput. MG213 cells, MMTV-luciferase reporter, dexamethasone, overnight. activation, % at 9.1 µM. hit rate 1% among 370,000; in the data active means activation above about 7.8%;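 further: 0% = vehicle wells and 100% = reference activator wells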
# Exocytosis inh = LAMP-1 surface exposure blockers, TALL-104 cells – cell-based, flow cytometry, MLPCN library, primary screen. TALL-104 LAMP-1 surface exposure; cells stimulated with thapsigargin and PMA. inhibition, % at 10 µM. hit rate 0.66% among 360,000. AID 651702, 2012;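 active means inhibition above about 55%, limit read from the data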
# GASC-1 inh = inhibitors of GASC-1 histone demethylase, primary screen, biochemical, fluorescence, DELFIA europium. hit rate 0.069% among 330,000. inhibition, % at 2.35 µM. Lysine-specific demethylase 4C (Homo sapiens), Q9H3R0. GST-JMJD2C(1-420) H3K9me3 demethylation;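 active means more than half of a compound's replicate wells show inhibition beyond 50%, single wells judged on their own value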;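 further: signal counts dimethyl H3K9 product captured on neutravidin plate; 0% = median of DMSO wells and 100% = 0.3 times that DMSO median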
# Target sequence (Q9H3R0 1-420 limits assumed): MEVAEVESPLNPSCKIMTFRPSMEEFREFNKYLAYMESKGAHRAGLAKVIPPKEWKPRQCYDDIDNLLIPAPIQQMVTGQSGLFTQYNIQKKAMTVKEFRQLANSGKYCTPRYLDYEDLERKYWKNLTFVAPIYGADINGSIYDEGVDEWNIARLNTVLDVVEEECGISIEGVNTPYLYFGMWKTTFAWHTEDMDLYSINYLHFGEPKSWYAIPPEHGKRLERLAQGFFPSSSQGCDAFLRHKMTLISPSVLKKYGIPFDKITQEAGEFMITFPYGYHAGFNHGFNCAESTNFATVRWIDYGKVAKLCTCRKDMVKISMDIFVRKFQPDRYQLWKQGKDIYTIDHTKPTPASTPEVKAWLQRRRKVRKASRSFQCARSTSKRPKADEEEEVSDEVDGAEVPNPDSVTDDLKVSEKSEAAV
# ALR inh = inhibitors of human ALR sulfhydryl oxidase, primary screen, biochemical, H2O2 detection, HRP-luminol luminescence, single point. inhibition, % (concentration not given with the values). FAD-linked sulfhydryl oxidase ALR (Homo sapiens), P55789. AID 485317, 2010. purified ALR, DTT oxidation. hit rate 3.8% among 290,000;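 active means mean replicate inhibition above about 79%, with every replicate also reaching it, limit read from the data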
# Target sequence (P55789 whole entry, looked up): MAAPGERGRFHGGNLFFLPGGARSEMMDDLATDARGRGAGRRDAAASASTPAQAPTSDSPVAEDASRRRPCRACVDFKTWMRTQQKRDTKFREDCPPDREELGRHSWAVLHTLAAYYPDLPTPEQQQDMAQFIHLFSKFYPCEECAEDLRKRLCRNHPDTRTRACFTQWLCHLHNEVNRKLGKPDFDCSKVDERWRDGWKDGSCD
# PfM18AAP inh = PfM18AAP inhibitors, malaria aminopeptidase, primary screen, biochemical, QFRET, recombinant enzyme. hit rate 1.2% among 290,000. inhibition, % at 7.35 µM. AID 1822, 2009. H-Glu-NHMec fluorogenic cleavage;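 active means inhibition above the campaign mean inhibition over all tested compounds plus 3 SD, cut at about 28% in these data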;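 further: 0% = plate median of test compound wells and 100% = 2 mM ZnCl2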
# MIN6 prolif-1 = inducers of MIN6 beta-cell proliferation, primary screen, ATP luminescence, uHTS; MIN6 cells proliferation, ATPlite luminescence, 48 h; cells starved in 0.2% serum; 100% = growth in 10% serum; proliferation, % at 10 µM; hit rate 0.29% among 330,000; AID 2380, 2010;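 active means compounds whose signal lies at least 3.5 SD above the mean of all wells on their plate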;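 further: 0% = DMSO-treated cells in low-serum medium and 100% = 10% serum control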
# MIN6 prolif-2 = inducers of beta-cell proliferation in MIN6, confirmation, MIN6 cells, mouse; shares compounds with MIN6 prolif-1; ATPlite luminescence, 48 h; cells kept in 0.2% serum; scaled between 0.2% and 10% serum; proliferation increase, % at 50 µM; 920 tested, under 10 active;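 active means proliferation increase above 40% at any of the four tested concentrations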
# * marks the source's active call; other numbers are inactive results; nt = no result given.
SMILES,SMARCA2 act,Exocytosis inh,GASC-1 inh,ALR inh,PfM18AAP inh,MIN6 prolif-1,MIN6 prolif-2
CCn1c(=O)n(CC)c2cc(N3CCCC3)c(NC(=O)c3cccc(OC)c3)cc21,-1,0,-12,66,20,17*,-6
Cc1ccnc(NC(=S)NC(=O)c2ccco2)c1,7,4,-2,nt,-4,0,nt
CCCc1ccc(C(=O)NNc2cccc(C)c2)cc1,2,5,-4,-5,6,-1,nt
CCn1c(=O)[nH]c(=O)c2c(N)c(C(=O)c3cc(F)ccc3F)sc21,2,1,2,6,4,9.1*,2
CCC(=O)Nc1ccc(NC(=S)NC(=O)c2cc3ccccc3o2)cc1,2,4,-20,-9,-2,0.0*,-1
O=C(NCC1CCCO1)c1cc2c([nH]c3ccccc32)c(-c2cccc(Cl)c2)n1 (configuration not stated),nt,-1,-5,2,7,-5,nt
Cc1cc(N2CCN(Cc3ccc4c(c3)OCO4)CC2)n2nc(C)nc2n1,-6,nt,nt,nt,nt,nt,nt
CCC(=O)N1CCc2cc(OC)c(OC)cc2C1COc1ccc(F)cc1 (configuration not stated),0,-2,-13,nt,1,9.3*,-1
CC1=C/C(=C/N(C)C)C(=O)O1,-2,-2,6,-5,5,-1,nt
COC(=O)[C@]12C[C@H](CC(=O)NCC34CC5CC(CC(C5)C3)C4)C(=O)N(CCC3=CCCCC3)C1=C[C@H](C(C)C)O[C@@H]2C1CC1,-1,nt,nt,nt,nt,nt,nt
O=C1CSC(c2cccnc2)N1C1CCCCC1 (configuration not stated),-5,1,-1,1,-13,-2,nt
CCOc1nc2cnccc2n(CC(=O)Nc2ccccc2C(=O)OC)c1=O,-2,-6,-3,-13,-2,14*,1
Cc1ccc(S(=O)(=O)N2CCOC23CCN(C(=O)c2ccccc2Br)CC3)cc1,-3,8,2,-4,-1,13*,-6
CC1CCN(C(=O)CCc2ccc(S(=O)(=O)NC(C)(C)C)cc2)CC1,-4,3,6,-6,-11,7.5*,-2
Cc1ccc2nc(-c3ccc(F)cc3)c(Cc3ccsc3)n2c1,4,nt,nt,nt,nt,nt,nt
O=C(CC1CCCC1)N[C@H](C(=O)N1CCC[C@H]1C(=O)NCCc1ccccc1Cl)c1ccccc1,-2,nt,nt,nt,nt,nt,nt
CCn1c(COc2ccc(C)cc2)nnc1SCC(=O)Nc1ccc(Oc2ccccc2)cc1,-5,nt,nt,nt,nt,nt,nt
O=C(NC1CCCCCC1)C1CCN(S(=O)(=O)c2ccc(F)cc2)CC1,-3,-4,-2,-1,-1,6.5*,1
COc1ccc(S(=O)(=O)N2CCC3(CC2)OCCN3S(=O)(=O)c2cccs2)cc1,-1,-1,-15,-1,nt,13*,-2
COc1cc2nc(Cl)nc(N3CCCCC3)c2cc1OC,1,0,nt,-1,-5,7.6*,-3
CC(C)[C@H](NS(=O)(=O)c1ccccc1)C(=O)OCC(=O)Nc1ccc2c(c1)OCO2,1,2,5,0,-2,4.6*,0
COc1ccc(CNC/C=C/c2ccccc2)cc1,-1,5,9,2,3,7.6*,-6
Cc1cccc(NC(=S)N(CCc2nc3cc(C)c(C)cc3[nH]2)Cc2cccnc2)c1,-1,5,5,-5,4,4.8*,-1
CN1C(=O)N(C)c2ccc(Br)c3cccc1c23,-2,8,9,-25,-4,8.6*,1
O=C(Nc1ccc(Br)cc1)C1CC(O)CN1C(=O)OCc1ccccc1 (configuration not stated),-1,-13,-1,-3,7,11*,-5
SMILES,SMARCA2 act,Exocytosis inh,GASC-1 inh,ALR inh,PfM18AAP inh,MIN6 prolif-1,MIN6 prolif-2
CCN1CCN(c2nc(Nc3ccc(C)c(C)c3)nc(N)c2[N+](=O)[O-])CC1,1,3,7,0,-10,0.0*,-6
O=C1CCCCC1C(Nc1ccc(Br)cc1)c1ccccc1 (configuration not stated),0,3,-4,29,-1,-4,nt
COc1ccc(Cc2c(C3CCCCC3)nc3ccc(C)cn23)c(C)c1,-5,nt,nt,nt,nt,nt,nt
COC(=O)C1(F)C(=O)NC(=O)NC1OC (configuration not stated),0,nt,nt,nt,nt,nt,nt
CCC(Cc1ccccc1)NC(=O)Cn1cccc1C(=O)c1ccccc1 (configuration not stated),0,-15,3,-1,0,16*,-6
COc1ccccc1C(=O)N/N=C/c1ccc2c(c1)OCO2,4,-4,-5,-5,-5,-1,nt
COc1ccc(-c2cn(CCN)c(-c3ccncc3)n2)cc1,1,13,3,0,nt,-1,nt
COC(=O)c1ccc(C2C(C(=O)c3ccco3)=C(O)C(=O)N2c2cc(C)on2)cc1 (configuration not stated),4,-1,0,18,8,-1,nt
COC(=O)c1ccsc1NC(=O)c1ccco1,1,0,5,-1,-8,11*,6
COC(=O)c1ccc(C)c(NC(=O)CSc2nc3[nH]c(=O)cc(O)c3s2)c1,-2,-2,9,2,nt,-5,nt
O=C(NCc1ccccc1)[C@H]1CCCN1,-5,nt,nt,nt,nt,nt,nt
COc1cc(/C=N/NC(=O)CN(Cc2ccccc2)S(=O)(=O)c2ccc3c(c2)OCCO3)ccc1O,-2,0,-8,67,5,0.0*,-5
C/C(C=Nn1c(-c2ccc(F)cc2)n[nH]c1=S)=C/c1ccco1,3,nt,nt,nt,nt,nt,nt
CCOC(=O)C(CC)Sc1nc2c(c(=O)[nH]c(=O)n2C)n1C/C=C(/C)Cl (configuration not stated),1,9,-7,-11,-26,5.4*,-6
CC12CCC(/C(=C/NNc3ccc([N+](=O)[O-])cc3[N+](=O)[O-])C1=O)C2(C)C (configuration not stated),-1,4,nt,nt,nt,nt,nt
O=S(=O)(c1ccc(NC(=S)N2CCOCC2)cc1)N1CCCCC1,-4,2,nt,nt,nt,nt,nt
C[C@H]1Cn2cnc(C(=O)Nc3cccc(Cl)c3)c2C(=O)N1,-2,8,nt,nt,nt,nt,nt
CC1(C(=O)NCc2cccs2)CCN1CCc1ccccc1 (configuration not stated),-1,-4,nt,nt,nt,nt,nt
CCOC(=O)c1c(C)[nH]c(C)c1C(=O)CSc1nnnn1-c1ccccc1,-3,5,-1,2,-5,5.5*,3
